Sampled rows, rich in hits. Any-hit rate of the full collection: about 18%.
TDP1 block = qHTS Assay for Inhibitors of Tyrosyl-DNA Phosphodiesterase (TDP1); Tyrosyl-DNA phosphodiesterase 1 (Homo sapiens), Q9NUW8; recombinant TDP1, AlphaScreen DNA substrate cleavage; Potency, µM (series often up to 130 µM), most hits filed as inhibitors; 350,000 tested, 0.28% active; AID 485290, 2010; further: nearly all actives have a fitted effect of over 40% in size
Target sequence (Q9NUW8 whole entry, looked up): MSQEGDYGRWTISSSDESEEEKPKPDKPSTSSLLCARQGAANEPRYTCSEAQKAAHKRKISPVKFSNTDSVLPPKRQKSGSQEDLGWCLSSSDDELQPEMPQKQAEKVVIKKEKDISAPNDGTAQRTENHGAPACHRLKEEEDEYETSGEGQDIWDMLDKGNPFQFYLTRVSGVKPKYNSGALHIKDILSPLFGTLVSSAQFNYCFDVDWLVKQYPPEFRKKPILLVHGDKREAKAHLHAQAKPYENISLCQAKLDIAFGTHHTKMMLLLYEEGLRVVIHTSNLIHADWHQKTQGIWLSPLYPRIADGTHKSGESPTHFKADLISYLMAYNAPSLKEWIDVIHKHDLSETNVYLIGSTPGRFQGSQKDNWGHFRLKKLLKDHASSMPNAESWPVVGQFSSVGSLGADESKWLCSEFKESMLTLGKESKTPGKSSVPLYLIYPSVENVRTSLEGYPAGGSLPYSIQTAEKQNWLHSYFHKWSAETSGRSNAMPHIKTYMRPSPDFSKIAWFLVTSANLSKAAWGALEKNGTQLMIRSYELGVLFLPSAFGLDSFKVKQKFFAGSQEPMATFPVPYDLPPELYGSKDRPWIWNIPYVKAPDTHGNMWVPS
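E. coli-derived human Tdp1, 1 nM final. Cpd preinc 15 min RT; substrate 15 nM final, 5 min RT; AS bead mix 10 ug/ml final, 10 min RT. Signal loss = tyrosine-FITC cleavage. No-enzyme wells = max signal.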
TDP1 cell CPT = qHTS for Inhibitors of human tyrosyl-DNA phosphodiesterase 1 (TDP1): qHTS in cells in presence of CPT | chicken DT40 Tdp1-/-;hTDP1 cells + 20 nM CPT, ATP luminescence, 48 h | Potency, µM (series often up to 46.2 µM), hits mostly inhibitors | 420,000 tested, 12% active | AID 686979, 2013; further: nearly all actives have a fitted effect of over 55% in size
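Cell growth measured by CellTiter-Glo luminescence after a minimum 48 h, 37 C compound exposure with 20 nM CPT in Tdp1-knockout DT40 cells stably expressing hTDP1, seeded 400/well; qHTS titration format.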
PLK1 PBD inh = qHTS for Inhibitors of PLK1-PDB (polo-like kinase 1 - polo-box domain): Primary Screen; 360,000 tested, 2.8% active; Serine/threonine-protein kinase PLK1 (Homo sapiens), P53350; AID 720504, 2013; Potency, µM, hits mostly inhibitors; Plk1 PBD binding of FITC phosphopeptide, fluorescence polarization; further: series mostly up to about 57 µM; nearly all actives have a fitted effect of over 65% in size
VDR inhibitor = Inhibitors of the vitamin D receptor (VDR): qHTS; Vitamin D3 receptor (Homo sapiens), P11473; VDR-SRC2-3 peptide fluorescence polarization, 2 h; Potency, µM, hits mostly inhibitors; 400,000 tested, 0.93% active; AID 504847, 2011
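Measured by FP: displacement of SRC2-3 coactivator peptide from VDR by library compounds, following a two-hour ambient incubation.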
DT40 TDP1 no CPT = qHTS for Inhibitors of human tyrosyl-DNA phosphodiesterase 1 (TDP1): qHTS in cells in absence of CPT; DT40 Tdp1-/- hTDP1 cells, no CPT, ATP luminescence, 48 h; Potency, µM (top dose mostly 46.2 µM), most hits filed as inhibitors; 420,000 tested, 15% active; further: nearly all actives have a fitted effect of over 55% in size
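Camptothecin absent (DMSO only). Human TDP1-complemented DT40 knockout cells, 400 cells/well, 37 °C for minimum 48 hr; ATP measured via CellTiter-Glo, 30 min dark incubation, luminescence.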
KAT2A inh = qHTS Assay for Inhibitors of GCN5L2; Histone acetyltransferase KAT2A (Homo sapiens), Q92830; GCN5L2 HAT assay, ThioGlo1 CoA-SH fluorescence; Potency, µM (top dose mostly 58.9 µM), usual class: inhibitors; 390,000 tested, 0.21% active; AID 504327, 2011
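qHTS, 1536-well. 20nM enzyme, pH 7.5 HEPES/EDTA/Tween-20 buffer; 15 min compound preinc., RT. Start: 75uM H3(1-25), 70uM AcCoA, 50uM ThioGlo1. Read Ex340/Em540 at t=0 (autofluorescence flag) and t=20 min.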
Numbers stand for hits. The call rests on the fitted dose curve; in most records, active means well fitted curve in the direction sought with a large enough effect; inconclusive means small, poorly fitted or top-dose-only effect, or another doubt; inactive means no such curve, though single readings can be large; an effect the other way counts as inactive or inconclusive.

Results for CC(C)(C)OC(=O)N1CCC(c2c(C(=O)NCc3cccc(Cl)c3)cnn2-c2ccc(F)cc2)CC1 ?
TDP1 block: inactive; TDP1 cell CPT: inconclusive; VDR inhibitor: inactive; DT40 TDP1 no CPT: 13µM; KAT2A inh: inactive

What do the screens show for `Cc1noc(C)c1S(=O)(=O)NCc1ccc(CN(C)C)cc1`?
TDP1 block: inactive; TDP1 cell CPT: inactive; PLK1 PBD inh: inactive; VDR inhibitor: inactive; DT40 TDP1 no CPT: inactive; KAT2A inh: inactive

What do the screens show for `CCN(C[C@H]1N[C@@](Cc2ccccc2)(C(=O)OC)[C@H]2C(=O)N(C)C(=O)[C@@H]12)C(=O)NC(C)C`?
TDP1 block: inactive; TDP1 cell CPT: inactive; PLK1 PBD inh: inactive; VDR inhibitor: inactive; DT40 TDP1 no CPT: inactive; KAT2A inh: inactive

How did Cc1ccccc1N1CCN(C2CCCN(C(=O)c3noc4c3CCCC4)C2)CC1 (stereo not given) do in these assays?
TDP1 block: inactive; TDP1 cell CPT: 9.2µM; PLK1 PBD inh: inactive; VDR inhibitor: inactive; DT40 TDP1 no CPT: 8.2µM; KAT2A inh: inactive

How did c1ccc(-c2ccc(N3CC[C@@]4(CCCNC4)C3)cc2)cc1 do in these assays?
TDP1 cell CPT: 18µM; VDR inhibitor: inconclusive; DT40 TDP1 no CPT: 21µM; KAT2A inh: inactive

Results for COc1ccccc1-c1nc(SCC(=O)N2CCOCC2)n[nH]1 ?
TDP1 block: inactive; TDP1 cell CPT: inactive; PLK1 PBD inh: inactive; VDR inhibitor: inactive; DT40 TDP1 no CPT: inactive; KAT2A inh: inactive

What do the screens show for `CSc1ncccc1C(=O)Nc1cccc(S(=O)(=O)N(C)c2ccccc2)c1`?
TDP1 block: inactive; TDP1 cell CPT: 18µM; PLK1 PBD inh: inactive; VDR inhibitor: inactive; DT40 TDP1 no CPT: inconclusive; KAT2A inh: inactive

How did COc1ccc(OCc2cc(C(=O)N(C)Cc3cc(C)no3)no2)c(Cl)c1 do in these assays?
TDP1 block: inactive; TDP1 cell CPT: inactive; PLK1 PBD inh: inactive; VDR inhibitor: inactive; DT40 TDP1 no CPT: inconclusive; KAT2A inh: inactive

What do the screens show for `Fc1ccc(-c2[nH]ncc2CN(CC2CCC2)CC2CCCO2)c(F)c1` (stereo not given)?
TDP1 block: inactive; TDP1 cell CPT: inconclusive; PLK1 PBD inh: inactive; VDR inhibitor: inactive; DT40 TDP1 no CPT: inconclusive; KAT2A inh: inactive

What do the screens show for `Cc1ccc(S(=O)(=O)N(C)C)cc1-n1c(SCC(=O)Nc2ccc(F)cc2Cl)nc2ccccc2c1=O`?
TDP1 block: inactive; TDP1 cell CPT: 21µM; PLK1 PBD inh: inactive; VDR inhibitor: inactive; DT40 TDP1 no CPT: 16µM; KAT2A inh: inactive

How did O=C(CNC(=O)C1CCCC1)OC(C(=O)Nc1cc(C(F)(F)F)ccc1Cl)c1ccccc1 (stereo not given) do in these assays?
TDP1 block: inactive

How did Cc1cccc(N(CC(=O)NCCC2=CCCCC2)S(C)(=O)=O)c1C do in these assays?
TDP1 block: inactive; TDP1 cell CPT: 16µM; PLK1 PBD inh: inactive; VDR inhibitor: inactive; DT40 TDP1 no CPT: inconclusive; KAT2A inh: inactive

Results for CC(C)c1onc(C(=O)Nc2sc3c(c2C#N)CCC3)c1[N+](=O)[O-] ?
TDP1 block: inactive; TDP1 cell CPT: inactive; PLK1 PBD inh: inconclusive; VDR inhibitor: inactive; DT40 TDP1 no CPT: inactive; KAT2A inh: inactive

How did COc1ccc(C2CC(c3cccs3)=NN2C(=O)CSc2nc3c(cnn3-c3ccccc3)c(=O)[nH]2)cc1 (stereo not given) do in these assays?
TDP1 block: inactive; TDP1 cell CPT: inconclusive; PLK1 PBD inh: inconclusive; VDR inhibitor: inactive; DT40 TDP1 no CPT: inconclusive; KAT2A inh: inactive

How did Cc1cc(/C([O-])=C(/C(=S)Nc2ccc(F)cc2)[n+]2ccccc2)c(C)n1-c1ccc(F)cc1 do in these assays?
TDP1 block: inactive; PLK1 PBD inh: inactive; VDR inhibitor: inactive; KAT2A inh: inactive

What do the screens show for `Cc1nn(C)c(C(=O)Nc2ccc(Cl)c([N+](=O)[O-])c2)c1Cl`?
TDP1 block: inactive; TDP1 cell CPT: inactive; PLK1 PBD inh: inactive; VDR inhibitor: inactive; DT40 TDP1 no CPT: inactive; KAT2A inh: inactive

What do the screens show for `CCSc1ccc(-c2cccc([N+](=O)[O-])c2)nn1`?
TDP1 block: inactive; TDP1 cell CPT: inactive; PLK1 PBD inh: inactive; VDR inhibitor: inactive; DT40 TDP1 no CPT: inactive; KAT2A inh: inactive

How did Cc1ccc(C(=O)O)cc1N1C(=O)c2cccc3c([N+](=O)[O-])ccc(c23)C1=O do in these assays?
TDP1 cell CPT: 6.5µM; PLK1 PBD inh: inconclusive; VDR inhibitor: inactive; DT40 TDP1 no CPT: 6.5µM; KAT2A inh: inactive

How did Cc1ccc([C@H]2C[C@H](n3cc(C4CC4)nn3)[C@@H](O)CN2C(=O)C2CCCCC2)cc1 do in these assays?
TDP1 cell CPT: inactive; PLK1 PBD inh: inactive; DT40 TDP1 no CPT: inactive

What do the screens show for `CCN(CC)CCN(C(=O)c1ccc(S(=O)(=O)N(C)C2CCCCC2)cc1)c1nc2c(C)cccc2s1`?
TDP1 block: inactive; TDP1 cell CPT: 23µM; PLK1 PBD inh: inactive; VDR inhibitor: inactive; DT40 TDP1 no CPT: 21µM; KAT2A inh: inactive

What do the screens show for `CCCOc1ccc(C(=O)N(Cc2ccc(Cl)cc2)Cc2ccco2)cc1`?
TDP1 block: inactive; TDP1 cell CPT: inconclusive; VDR inhibitor: inactive; DT40 TDP1 no CPT: inconclusive; KAT2A inh: inactive

How did O=C1COc2ccc(S(=O)(=O)CCC(=O)N3CCN(c4cccc(Cl)c4)CC3)cc2N1 do in these assays?
TDP1 block: inactive; TDP1 cell CPT: 10µM; PLK1 PBD inh: inactive; VDR inhibitor: inactive; DT40 TDP1 no CPT: 18µM; KAT2A inh: inactive

Results for CC(C)(C)OC(=O)N1CCC[C@H]1C(=O)NCc1ccc(Cl)cc1Cl ?
TDP1 block: inactive; TDP1 cell CPT: inconclusive; PLK1 PBD inh: 27µM; VDR inhibitor: inconclusive; DT40 TDP1 no CPT: inconclusive; KAT2A inh: inactive

Results for O=C(NCc1ccccc1)c1cc(C2CCCCN2S(=O)(=O)c2ccccc2)on1 (stereo not given) ?
TDP1 cell CPT: inconclusive; PLK1 PBD inh: inactive; DT40 TDP1 no CPT: 25.9µM

How did Cc1cccc(N2CCN(C(=O)CSCc3c(C)noc3C)CC2)c1C do in these assays?
TDP1 block: inactive; TDP1 cell CPT: 21µM; PLK1 PBD inh: inactive; VDR inhibitor: inactive; DT40 TDP1 no CPT: 7.3µM; KAT2A inh: inactive

How did CSc1ncccc1C(=O)NCC1Cc2cc(F)cc(-c3cncnc3)c2O1 (stereo not given) do in these assays?
TDP1 cell CPT: inactive; DT40 TDP1 no CPT: inactive

How did COc1ccc2c(CNC3CCC(C)CC3)c(C(=O)O)n(Cc3ccc(F)cc3)c2c1 (stereo not given) do in these assays?
TDP1 block: inactive; TDP1 cell CPT: inconclusive; VDR inhibitor: inactive; DT40 TDP1 no CPT: 16.4µM; KAT2A inh: inactive

How did CCCCN(CCCC)Cc1cc(=O)oc2ccccc12 do in these assays?
TDP1 cell CPT: inactive; PLK1 PBD inh: inactive; DT40 TDP1 no CPT: inconclusive
